# Data as given in PubChem BioAssay.
# Assays:
# [1] = molecular target: Tumor necrosis factor receptor superfamily member 10B (Homo sapiens) (UniProt O14763); assay: viability loss of caspase-8 NB7 cells with TRAIL – with/without TRAIL, luminescence panel, confirmation (AID 651596); conditions: NB7 neuroblastoma + caspase-8, TRAIL sensitization, NB7 Caspase-8, with TRAIL, mean of runs, at 10 µM, stronger effect = higher value
# [2] = as above; conditions: NB7 neuroblastoma + caspase-8, without TRAIL, NB7 Caspase-8, without TRAIL, mean of runs, at 10 µM
# Chain of Tumor necrosis factor receptor superfamily member 10B (Homo sapiens) (O14763 whole entry, looked up): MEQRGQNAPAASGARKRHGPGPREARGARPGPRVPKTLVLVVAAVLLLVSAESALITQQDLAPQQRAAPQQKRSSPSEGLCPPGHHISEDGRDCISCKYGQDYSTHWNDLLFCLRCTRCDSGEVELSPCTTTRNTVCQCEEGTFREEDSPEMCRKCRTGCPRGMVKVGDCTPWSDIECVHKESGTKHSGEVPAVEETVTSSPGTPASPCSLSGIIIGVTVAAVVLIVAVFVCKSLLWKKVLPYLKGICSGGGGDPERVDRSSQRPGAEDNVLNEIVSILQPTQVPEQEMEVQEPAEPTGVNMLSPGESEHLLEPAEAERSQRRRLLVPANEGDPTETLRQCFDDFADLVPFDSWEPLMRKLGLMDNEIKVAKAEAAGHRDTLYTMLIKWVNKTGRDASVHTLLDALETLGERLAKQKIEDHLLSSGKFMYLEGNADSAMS
SMILES,activity [1] [%],activity [2] [%]
Cc1ccc(-c2nc3cc(N)ccc3o2)c(C)c1,61,49.5
COc1cccc(-c2nnc(Nc3nc4c(F)cccc4s3)o2)c1,81.2,84.2
Cc1ccc2nc(-c3ccc(NC(=O)CCS(=O)(=O)c4ccccc4)cc3)sc2c1,87.5,86.9
O=[N+]([O-])c1ccc(-c2nc(C(Cl)Cl)c3ccccc3n2)cc1,56.8,96.3
CCc1nn2cc(-c3ccccc3)nc2s1,79.7,78.6
O=C(N/N=C/c1ccccc1[N+](=O)[O-])c1ccc2c(c1)OCCO2,95.4,94.5
Nc1nc(CCl)nc(N(c2ccccc2)c2ccccc2)n1,99.3,98.7
Oc1cccc(/C=N/Nc2cccc3cccnc23)c1,48.6,34.2
Cc1ccccc1/C=C/c1nc2ccccc2c(=O)[nH]1,56.1,58.7
C(=N\Nc1nncc2ccccc12)/c1ccccc1,88.2,87.7
COC(=O)CSc1nnc(NC(=O)/C=C\c2ccc3c(c2)OCO3)s1,49.5,66.2
O=C(CCl)N=c1sccn1Cc1ccccc1Cl,99.6,98.9
Clc1ccc(-c2nnc(SCc3ccon3)o2)c(Cl)c1,51.8,58.7
O=C(CSc1ncnc2nc[nH]c12)c1ccc(Cl)cc1,57.6,66
O=C(Nc1nsc(-c2ccccc2)n1)c1cccs1,56.6,56
O=C(Nc1cccc(O)c1)c1cc(-c2ccccc2Cl)on1,82.2,78
CN(C)c1cccc(C(=O)Nc2nc3ccccc3[nH]2)c1,90.2,78.5
Cc1ccc2nc(-c3ccc(NC(=O)COC(=O)c4ccc(Br)o4)cc3)sc2c1,62,67.4
Cc1cc(O)c(C(=O)/C=C/c2ccc(Cl)cc2)c(=O)o1,83.4,79.5
Cc1ccc(/C=C(\C#N)c2nc3ccccc3[nH]2)s1,69.8,72
C#CC(=O)N(c1cc(OC)ccc1OC)C(C(=O)NC1CCCC1)c1cccs1 (stereo not drawn),98.2,98.5
Cc1ccc(S(=O)(=O)NC(=O)NC2=NC(C)(C)N(c3ccc(Cl)c(Cl)c3)C(N)=N2)cc1,77.4,84.2
O=C(CN1C(=O)c2ccccc2S1(=O)=O)c1ccccc1F,16.9,27.8
COn1c(SCc2ccccc2)nc2ccccc2c1=O,65.3,59.9
NC(Cc1ccc(C(F)(F)F)cc1)c1csc(NC(=O)Nc2ccccc2Cc2ccccc2)n1 (stereo not drawn),75,96.2

SMILES,activity [1] [%],activity [2] [%]
CCC(=O)N1CCN(c2ccc(NC(=O)c3cc4ccccc4o3)cc2Cl)CC1,79.6,54.4
CN1/C(=C\C(=O)C[n+]2ccc(C(=O)c3ccccc3)cc2)C(C)(C)c2ccccc21,15.8,27.4
c1ccc2nc3c(nc2c1)[nH]c1ccccc13,45.7,44.5
Cc1csc(NC(=S)NC(=O)c2ccccc2)n1,67.7,53.1
CCS(=O)(=O)c1ncc(Cl)c(C(=O)Nc2ccc(C)cc2)n1,78.6,86.8
C=CCOC(=O)c1sc(NC(=O)c2ccco2)nc1C,39.1,40.2
CN(C)c1cccc(C(=O)N/N=C/c2ccccc2F)c1,82.8,73.2
CCN1CCN(c2c(Cl)cccc2NC(=O)c2ccc([N+](=O)[O-])o2)CC1,52.3,61.3
COc1cc2nc(CN(C)Cc3ccc(C(C)(C)C)cc3)[nH]c(=O)c2cc1OC,70.5,68
Cc1cc(C)cc(NS(=O)(=O)c2ccc3c(c2)c(=O)n(C)c(=O)n3C)c1,79,82.2
Cc1cccc(N2CCN(C(=S)Nc3ccc4nc(N5CCN(C)CC5)cc(C)c4c3)CC2)c1C,98,99.2
Cc1ccc(C(=O)Nc2ccc3c(c2)OCCO3)cc1,90.4,90.2
O=C(CCl)Nc1ccc(Oc2cnc3ccccc3n2)cc1,97.6,98.5
Oc1ccccc1C=Nc1ccccc1-c1nc2ccccc2[nH]1,7.4,1.85
COc1ccc2nc(NN=C(C)c3ccccn3)cc(C)c2c1,74,80.1
O=[N+]([O-])c1ccc(N2CCN(Cc3ccccc3)CC2)c2c1no[n+]2[O-],99.2,99.1
CN(C)c1ccc(C(=O)Nc2nc3c(s2)CCCC3)cc1,51.9,48.6
Nc1ccccc1C#CC(=O)c1ccccc1,33.9,94.2
CC(C)C(=O)Nc1ccc2nn(-c3ccccc3)nc2c1,52.4,55
O=C(NC(=S)N1CCc2ccccc21)c1ccccc1,65.3,72.6
CCCNC(=O)c1ccc(-c2nc3ccccc3s2)s1,87.8,83.5
Cc1ccc2nc(-c3ccc(NC(=O)COC(=O)c4cncc(Br)c4)cc3)sc2c1,60.7,60.1
Cc1c(C(=O)N2CCc3ccccc32)oc2ccccc12,48.2,41
COC(=O)c1cc(OCC(=O)Nc2ccc3c(c2)CCC3)cc(C(=O)OC)c1,-14.7,-57.5
Nc1ccc(-c2cnc(-c3ccc(N)cc3)nc2)cc1,74.7,71.7

SMILES,activity [1] [%],activity [2] [%]
O=C(/C=C/c1cccs1)N1CCc2ccccc21,59.8,55.5
CCOc1ccc(C(=O)Nc2cc(C)on2)cc1,64.9,61.7
CC1CCN(c2ccc(-c3ccc(NC(=O)C(F)(F)F)cc3)nn2)CC1,94.6,96
Cc1ccc(C2=Nc3ccccc3N=C(C(Cl)Cl)C2)cc1,7.3,6.45
CCOc1ccc(C(=O)Nc2nnc(SCC(=O)NCC3CCCO3)s2)cc1 (stereo not drawn),96.1,96.3
O=C(Nc1ccccc1C(=O)N/N=C/c1ccncc1)c1ccccc1,91.7,87.5
CCOC(=O)NC(=O)CSc1nc(C)cc(C)c1C#N,71,61.4
COn1c(SCc2ccc(C)cc2C)nc2ccccc2c1=O,69.7,35.5
CC(=O)Nc1nc2ccccc2n1CCOc1ccccc1,45.6,49.5
CSc1nnc(NC(=O)c2ccc3c(c2)OCO3)s1,76.5,78.7
O=C(Nc1ccncc1)c1ccc(-c2ccccc2)cc1,24.3,21
C[C@@H](CO)NC(=O)c1ccc2c3n(nc2c1)-c1ccccc1CO3,91.5,91.8
Cc1c(C(=O)Nc2cccc([N+](=O)[O-])c2)csc1-c1ccccc1,56.5,48.1
Cc1ccc2nc(-c3ccc(NC(=O)COC(=O)c4ccc([N+](=O)[O-])o4)cc3)sc2c1,70.1,69.9
NC1=NC[C@H](CC2CCCCC2)N1CCc1cc(C(F)(F)F)cc(C(F)(F)F)c1,40.9,80
COc1cc(NCCCCC(C)N)c2nccc(C)c2c1 (stereo not drawn),38,45.6
CCOc1ccc(N=Cc2c(C)[nH]n(-c3nc4ccccc4[nH]3)c2=O)cc1,87.4,86.2
O=C(NCCO)c1ccc2c3n(nc2c1)-c1ccccc1CO3,78.9,78.8
Cc1cccc2sc(NNC(=O)c3cc(-c4cccs4)nc4ccccc34)nc12,25.2,26.2
O=C(c1cc(-c2ccc3c(c2)OCO3)on1)N1CCCCC1,53.4,48.9
O=C(/C=C\Nc1ccccn1)c1ccc(Cl)cc1,77.2,63.3
COC(=O)C1=C(C(=O)OC)[C@@H]2N(Cc3ccccc3)c3ccccc3[C@@]23C[C@@H](C(=O)OC)N(C(=O)c2cccs2)C3=N1,17.8,-45.8
CCc1ccc(OCc2nc(-c3ccccn3)no2)c(Br)c1,50,46.4
CC(=O)Oc1ccccc1/C=C/c1nc2ccccc2c(=O)o1,83.7,84.8
